Test results: PubChem BioAssay AID624417 (National Center for Advancing Translational Sciences (NCATS), 2012)
Among all 410,000 compounds or so, about 6,400 (1.6%) were called active. Not shown: some 20% with an inconclusive outcome. Calls follow the shape of the dose curve; as a rule, active = well fitted inhibition curve with a large enough effect; inconclusive = small, poorly fitted or top-dose-only effect; inactive = no such curve, though single readings can be large or run the other way. Only a selection was taken, and actives are over-represented in it overall.

Molecular target: Glucagon-like peptide 1 receptor (Homo sapiens) (UniProt P43220)
Sequence (P43220 whole entry, looked up): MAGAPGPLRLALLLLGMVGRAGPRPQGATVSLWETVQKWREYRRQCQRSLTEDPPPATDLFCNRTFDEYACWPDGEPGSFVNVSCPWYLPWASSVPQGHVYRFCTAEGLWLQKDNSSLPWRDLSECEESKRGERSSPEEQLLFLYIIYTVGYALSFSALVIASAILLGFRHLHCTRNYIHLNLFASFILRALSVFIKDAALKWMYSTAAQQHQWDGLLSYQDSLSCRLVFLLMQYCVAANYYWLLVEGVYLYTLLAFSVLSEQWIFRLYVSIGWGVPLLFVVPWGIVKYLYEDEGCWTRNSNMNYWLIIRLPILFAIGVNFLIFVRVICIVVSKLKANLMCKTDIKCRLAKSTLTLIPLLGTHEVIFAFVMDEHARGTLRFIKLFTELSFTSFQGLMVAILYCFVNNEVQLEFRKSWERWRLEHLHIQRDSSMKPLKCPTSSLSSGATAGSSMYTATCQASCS
Assay: qHTS of GLP-1 Receptor Inverse Agonists (Inhibition Mode); also: nearly all actives have a fitted effect of over 55% in size
Settings: HEK293 GLP-1R CRE-luciferase, luminescence, 24 h, GLP-1R form is constitutively active; series mostly up to 38.3 µM; activity change, negative = inhibition: at the top concentration
How it was run: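 Assay principle: reduced luminescence from a cAMP-responsive reporter in HEK293 cells co-expressing a constitutively active GLP-1R. Conditions: 24 hr compound incubation, 37 deg C, 5% CO2.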
% is scaled to controls: 0 for no effect and ±100 for the full control effect; potency is read from the fitted curve at half-maximal effect.

Compound | activity change, negative = inhibition | Potency
Cc1ccc(-c2c(N)nc3ncccn23)cc1 | 8.12% (inactive) | 
Cc1[nH]c2ccccc2c1C(=O)C(C)Sc1nnc(C2CC2)o1 (centres undefined) | -23.9% (inactive) | 
CCOc1c(Br)cc(/C=C2\C(=O)N(CCC#N)N=C2C)cc1OC | -9.5% (inactive) | 
CC1CCCCN1C(=S)NCc1ccccc1 (centres undefined) | 0% (inactive) | 
CC1(C(=O)NS(=O)(=O)c2ccccc2Cl)CCN1C(=O)c1cccc(F)c1 (centres undefined) | 5.93% (inactive) | 
O=C(Nc1ccc(OCCO)cc1)c1csc([C@H]2C[C@H](O)[C@@H](CO)O2)n1 | 14.8% (inactive) | 
CCCOc1ccc(F)cc1-c1cc(C(=O)Nc2ccc(F)cc2)[nH]n1 | -12.9% (inactive) | 
O=C1c2ccccc2C(=O)N1Cc1cc(-c2ccccc2Cl)no1 | 9.44% (inactive) | 
Cc1cccc(NC(=S)N(CCN(C)C)C(C)c2ccco2)c1 (centres undefined) | -25.9% (inactive) | 
CC(C)(C)C(=O)COC(=O)c1cc(S(=O)(=O)N2CCCCC2)ccc1N1CCOCC1 | -11.3% (inactive) | 
Cc1ccc([C@H]2C[C@H](O)[C@@H](n3cc(COC(=O)c4ccccc4)nn3)CN2CC2CCCCC2)cc1 | 1.35% (inactive) | 
CC(C)C1Cc2[nH][nH]c(=O)c2C(c2ccc(Cl)cc2)O1 (centres undefined) | -18.5% (inactive) | 
CN1OC[C@@H]2CN(C(=O)c3cccc4ccccc34)[C@H](c3ccc(N4CCCCC4)cc3)C[C@@H]21 | 3.98% (inactive) | 
O=c1[nH][nH]c2c1[C@H](c1ccc(Cl)cc1)O[C@H](CCc1ccccc1)C2 |  | 10 µM (active)
Cc1csc(=O)n1CCC(=O)OCC(=O)Nc1ccc(N2CCOCC2)cc1 | 1.06% (inactive) | 
CCOC(=O)N1CCN(C(=O)c2ccc(S(=O)(=O)Nc3cccc(C(F)(F)F)c3)cc2)CC1 | -8.41% (inactive) | 
O=C(Nc1cccc(C(=O)O)c1)/C(=C\c1ccccc1)NC(=O)c1ccc(Br)o1 | 0.998% (inactive) | 
Cc1ccn2c(-c3csc(Nc4ccc(C(=O)O)cc4)n3)c(C)nc2c1 | -7.71% (inactive) | 
COC(=O)N/N=C/c1c[n+]([O-])c2ccccc2[n+]1[O-] | 8.56% (inactive) | 
Cc1cccc(C)c1-n1nnnc1C(CCc1ccccc1)N1CCN(C/C=C/c2ccccc2)CC1 (centres undefined) | 18.7% (inactive) | 
O=C(Cc1cccs1)N/N=C/c1ccc(OCc2ccccc2)cc1 | -1.37% (inactive) | 
CCCNC(=O)C1(C)CCN1C(=O)Cc1ccc(-c2ccccc2)cc1 (centres undefined) | -12.2% (inactive) | 
CC(C)OC(=O)CC(=O)CC(O)c1cccc([N+](=O)[O-])c1 (centres undefined) | 1.7% (inactive) | 
O=C1[C@H]2[C@@H](c3ccc(F)cc3)N3C(=O)N(c4ccc(C(F)(F)F)cc4)C(=O)[C@@]3(Cc3ccccc3)[C@H]2C(=O)N1C1CCCCC1 |  | 2.24 µM (active)
Cc1ccc(F)c(S(=O)(=O)NC(=O)C2(C)CCN2C(=O)CCc2cccs2)c1 (centres undefined) | -4.2% (inactive) | 

Compound | activity change, negative = inhibition | Potency
COc1ccc(CC(N)c2csc(NC(=O)NC(c3ccccc3)c3ccccc3)n2)cc1 (centres undefined) | -7.52% (inactive) | 
CN1CCN(c2ccncc2S(=O)(=O)N2CCCC2)CC1 | 14% (inactive) | 
COc1ccccc1C(=O)NC(=S)Nc1ccc(N2CCOCC2)cc1 | -5.24% (inactive) | 
CN1CCN(CCNC(=O)Nc2ccc([N+](=O)[O-])cc2)CC1 | -11.5% (inactive) | 
COCCNc1nc(NCc2ccc(NC(C)=O)cc2)c2sccc2n1 | -0.0128% (inactive) | 
Cc1ccc2c(c1)C1CN(C)CCC1N2S(=O)(=O)c1ccc(Oc2ccc([N+](=O)[O-])cc2)cc1 (centres undefined) |  | 11.2 µM (active)
Cc1ccc(C(=O)NNC(=O)CSc2nnc3ccccn23)cc1 | -23.9% (inactive) | 
CCc1cc(=O)oc2c(C)c(OCC(=O)NCCN3CCOCC3)ccc12 | 40.4% (inactive) | 
Cc1cc(C(=O)N/N=C\C(Br)=C\c2ccccc2)c(C)o1 | 5.04% [at 7.66 µM] (inactive) | 
Cc1cc(C)c(S(=O)(=O)NN=C2c3ccccc3[C@H]3Cc4csc[n+]4[C@@H]23)c(C)c1 | 18.1% (inactive) | 
Cn1nc(-c2ccccc2)c(CO)c1Sc1ccccc1 | -24% (inactive) | 
C#CC(C)(CC)NC(=O)Cn1nnc(-c2ccc(OCc3c(F)cccc3Cl)cc2)n1 (centres undefined) |  | 3.16 µM (active)
O=C(CNC(=O)N1CC(=O)Nc2ccccc21)Nc1ccc(Br)cc1F | -10.9% (inactive) | 
CCCCCCSc1ccc([C@@H]2[C@H]3C(=O)N(CC)C(=O)[C@H]3[C@]3(C(=O)OC)CCCCN23)cc1 | -8.07% (inactive) | 
Cc1ccc(C2(c3ccc(C)cc3)NC(=O)N(Cc3c(C)noc3C)C2=O)cc1 |  | 10 µM (active)
O=S(=O)(Cc1ccc(Cl)cc1Cl)c1ccc(Cl)cc1 |  | 12.6 µM (active)
Cc1cc(C(=O)N2CCCC2(C)C(=O)O)c(C)o1 (centres undefined) | 25.9% (inactive) | 
CCc1ccc(C(=O)NNC(=O)C2CCN(c3ncnc4sc(C)c(C)c34)CC2)cc1 |  | 10 µM (active)
COc1ccc(C(O)c2nc(-c3ccc(OC)nc3)cs2)cc1 (centres undefined) | -6.1% (inactive) | 
CCOCCCNCc1ccc(OCc2ccc(F)cc2)c(OC)c1 |  | 1.12 µM (active)
Cc1cccc(NC(=O)c2cccc(S(=O)(=O)N3CCCC3)c2)n1 | -2.27% (inactive) | 
COc1ccc(C2CC(c3ccc(C)cc3)Nc3ncnn32)cc1 (centres undefined) | 5.72% (inactive) | 
O=C(O)/C=C/C(=O)NNc1ccc([N+](=O)[O-])cc1 |  | 8.91 µM (active)
OC(c1ccc(Cl)c(F)c1)c1ncc(-c2ccccc2Cl)[nH]1 (centres undefined) |  | inactive
O=C(/C=C/c1ccc(F)cc1)Nc1cccc(S(=O)(=O)Nc2cccc(C(F)(F)F)c2)c1 | -16.8% (inactive) | 

Compound | activity change, negative = inhibition | Potency
COc1ccc(C(O)C(O)(C(=O)OC(C)C)c2ccc(C)cc2)cc1 (centres undefined) | 1.49% (inactive) | 
COc1ccccc1NC(=O)[C@H](COCc1ccccc1)NC(=O)OC(C)(C)C |  | 10 µM (active)
COc1ccc(N2C(=O)C(Cc3ccccc3)NC2=S)cc1 (centres undefined) | 22.3% (inactive) | 
C=CC(COCc1ccccc1)N(Cc1ccccc1)S(=O)(=O)c1ccccc1Br (centres undefined) |  | 10 µM (active)
CC1=C(C(=O)N2CCOCC2)CC(CC(=O)NCCCN(C)C)C(=O)N1Cc1ccc(C(C)(C)C)cc1 (centres undefined) | 23% (inactive) | 
O=C(CCCN1C(=O)/C(=C/c2cccs2)SC1=S)Nc1ccc(O)cc1 |  | 5.01 µM (active)
Cc1nc(Nc2ccc3c(c2)OCCO3)c2nnn(Cc3ccccc3Cl)c2n1 |  | 3.55 µM (active)
CCCCNC(=O)C[C@@H]1C[C@@]2(C(=O)OCC)CCC=C2N(Cc2ccco2)C1=O | 4.25% (inactive) | 
CC(C)c1c(C(=O)N/N=C/c2ccccc2C(=O)O)nnn1-c1nonc1N | -9.57% (inactive) | 
CCOc1ccc(N(Cc2ccccc2)C(=O)c2nc(SCC)ncc2Cl)cc1 |  | 5.62 µM (active)
Cc1cccnc1NC(=O)c1cccc(S(=O)(=O)N2CCN(c3ccc(F)cc3)CC2)c1 | -19.3% (inactive) | 
COc1ccc(N2c3ccccc3CN(Cc3ccccc3)[C@@H](C)[C@H]2Cc2ccc(-c3ccccc3)cc2)cc1 |  | inactive
CC(C)CN1C(=O)CN(S(C)(=O)=O)CC1(C)C(=O)NCc1ccccc1 (centres undefined) | 18.3% (inactive) | 
Cc1ccc(NC(=O)CCC(=O)N2CCC(c3ccccc3)=N2)cc1S(=O)(=O)N1CCCCC1 | 4.32% (inactive) | 
O=S1(=O)CC(N2CCN(CCO)CC2)CN1C1CCCC1 (centres undefined) | 16.4% (inactive) | 
COc1cccc(CN2CCC(C(=O)NC(c3ccc4c(c3)OCO4)c3ccccn3)CC2)c1 (centres undefined) | -6.91% (inactive) | 
CCCC(=O)N1CCC1(C)C(=O)NCc1ccc(SC)cc1 (centres undefined) | 23.8% (inactive) | 
Cc1ccc(-n2c(C)cc(C(=O)CSc3nnc4ccccn34)c2C)cc1 |  | 8.91 µM (active)
CC(=O)Nc1ccc(OCC(O)CN2CCN(c3ccccc3Cl)CC2)cc1 (centres undefined) | -43.5% (inactive) | 
O=C(NCCc1csc(-c2ccccc2)n1)c1ccccc1F | -18.6% (inactive) | 
CCCCNC(=O)C(=O)c1ccccc1NC(C)=O | 16% (inactive) | 
CCOC(=O)c1cnn2c(SC)ncnc12 | 14.2% (inactive) | 
COCCn1c(SCC(=O)Nc2ccc(F)cc2F)nc2c(c1=O)SCC2 | 14.7% (inactive) | 
CCCN(CCC)CCNC(=O)c1cc2c(C)nc3ccccc3c2o1 | -23.1% (inactive) | 
O=C(NCCCN1CCOCC1)c1cc(-c2ccc(Cl)cc2)on1 | 0% (inactive) | 

Compound | activity change, negative = inhibition | Potency
CC(=O)Nc1ccc(C=CC(=O)c2ccc([N+](=O)[O-])cc2)cc1 | -3.33% (inactive) | 
CCC(=O)N1CCC(C)(C(=O)Nc2cc(OC)c(OC)c(OC)c2)C1 (centres undefined) | 4.97% (inactive) | 
Cc1ccc(C(=O)N/C(=C/c2ccc(-c3cccc([N+](=O)[O-])c3)o2)C(=O)NCCCN(C)C)cc1 |  | 10 µM (active)
CCCNC(=O)C1(C)CCCN(C(=O)c2oc3ccccc3c2C)C1 (centres undefined) | 17.5% (inactive) | 
O=C(c1ccccc1)C(O)(CN1CCCCC1)c1ccccc1 (centres undefined) | 7.83% (inactive) | 
CCN(CC)C(=O)C1=C(C)N(Cc2ccc(C(C)(C)C)cc2)C(=O)C(CC(=O)NCc2cccc3ccccc23)C1 (centres undefined) |  | 11.2 µM (active)
C[C@H]1CN([C@@H](C)CO)C(=O)c2cc(Br)cnc2O[C@H]1CN(C)S(=O)(=O)c1cccs1 | 5.81% (inactive) | 
Cc1oc2c(F)c(F)c(F)c(F)c2c1S(=O)(=O)Nc1cccc(C(F)(F)F)c1 |  | 3.98 µM (active)
CC1(C(=O)NS(=O)(=O)c2ccc(C#N)cc2)CCN1C(=O)CC1CCCC1 (centres undefined) | 13.2% (inactive) | 
O=C(CN1CCCCCC1)Nc1ccc(Cl)cc1F | -19.6% (inactive) | 
CC(C)Cn1cc(-c2cncc3nccn23)cn1 | 12.6% (inactive) | 
Cc1c(C)n(Cc2ccc(Cl)cc2)c2ccc(C(=O)NCCCN3CCOCC3)cc12 |  | 1.12 µM (active)
CSc1ccc(CCNC(=O)CS(=O)(=O)Cc2nc(-c3ccccc3F)oc2C)cc1 | 9.93% (inactive) | 
OC[C@@H]1CN(C2CCCC2)C[C@H](n2cnc3c(NC4CCC4)ncnc32)O1 | -2.75% (inactive) | 
Cc1ccc(NC(=O)CN2C(=O)C(c3ccc(F)cc3)=NC23CCCCCC3)c(C)c1 | -6.38% (inactive) | 
O=C(c1ccco1)N1CCN(Cc2cccc(C(F)(F)F)c2)CC1 | -16.9% (inactive) | 
CCCc1c(C(=O)Nc2ccc(F)cc2)cnn1-c1ccccc1 |  | 10 µM (active)
O=C(Nc1ccc(Cl)cn1)c1ccc2c(c1)OCCO2 |  | 7.08 µM (active)
CCC(C(=O)Nc1c(C)cccc1C)n1c(-c2cc(C)cs2)nc2ccccc21 (centres undefined) | -9.76% (inactive) | 
Cc1nc(C(F)(F)F)ccc1C(=O)N1CCC1(C)C(=O)NS(=O)(=O)c1ccccc1Cl (centres undefined) | 15.1% (inactive) | 
COc1cccc(NC(=O)CN(C)C(=O)/C=C/c2cc(OC)ccc2OC)c1 | 8.88% (inactive) | 
O=C(Nc1ccccc1)Oc1cccc2cccnc12 |  | 3.98 µM (active)
N#C/C(=C\c1ccc(-c2cccc([N+](=O)[O-])c2)o1)C(=O)NCCN1CCOCC1 | 31.2% [at 7.66 µM] (inactive) | 
CC1(C(=O)NS(=O)(=O)Cc2cccc(Cl)c2)CCN1C(=O)Cc1ccc(Cl)cc1Cl (centres undefined) | -14% (inactive) | 
